CSC inhib: cancer stem cell inhibition | cancer stem cell-like cells viability, luminescence | inhibition, % at 7.5 µM | actives 1.1% (n = 300,000) | AID 2717; in the data active = inhibition above about 75%; tested in HMLE shEcad cells
Mdm2 MdmX PPI: human Mdm2/MdmX binding inhibition. O15151+Q00987. SaOS-2 split-luciferase Mdm2/MdmX complementation, luminescence. inhibition, % at 8 µM. actives 3% (n = 330,000). AID 485346;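 active = inhibition of at least 50% at 8 µM in the primary screen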
Jurkat NFkB inh: inhibitors of the PMA/ionomycin-induced NF-kB reporter in Jurkat cells; PMA/ionomycin-induced NF-kB luciferase reporter, luminescence; inhibition, % at 4 µM; actives 0.53% (n = 330,000); AID 435003; in the data active = inhibition above about 50%
aSyn UTR inh: MLPCN primary screen, SNCA 5' untranslated region. alpha-synuclein 5'UTR reporter, inhibitor activity. inhibition, % (tested at 7.5 µM). actives 0.82% (n = 300,000); in the data active = inhibition above about 60%;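 also: H4 neuroglioblastoma cells stably carrying SNCA 5'UTR luciferase fusion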
697 NFkB inh: inhibitors of the PMA/ionomycin-induced NF-kB reporter in 697 B cells | 697 B-cell NF-kB luciferase reporter, 16 h | inhibition, % at 4 µM | actives 0.33% (n = 330,000); in the data active = inhibition above about 35%
Gli-Sufu antag: blocks Gli-Sufu signaling in a luciferase reporter. inhibition, % at 5 µM. Sufu-KO-LIGHT fibroblasts, Gli luciferase reporter luminescence. actives 0.74% (n = 340,000);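 active = inhibition above about 55%, limit read from the data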
Mdm2 MdmX conf: human Mdm2/MdmX binding inhibition, confirmed. actives 55% (n = 10,000). luminescent assay. inhibition, % at 8 µM. AID 489028. shares compounds with Mdm2 MdmX PPI; in the data active = inhibition above about 40%
Full FLuc ctr: full-length luciferase inhibition in Mdm2/MdmX counter-screen | shares compounds with Mdm2 MdmX PPI | inhibition, % at 8 µM | SaOS-2 full-length luciferase counterscreen, luminescence | actives 77% (n = 6,200);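 active = mean inhibition at 8 µM reaching about 37%, which flags the compound as non-specific, limit read from the data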;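 also: p53-null SaOS-2 cells with luciferase driven by a doxycycline-inducible promoter; compound on cells about two nights before reading with doxycycline added after day one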
Of the large screens only hits and unclear results are named; the others gave an inactive call (follow-up assays come after a bar, where shown). A selection: hits, their analogues and other compounds. The true share with any hit is near 4.5%.

CCN(CC)C(=O)[C@H]1C[C@H](CC(=O)NCc2ccc(OC)c(OC)c2)C(=O)N2CCc3c([nH]c4cc(CCC(=O)N(C)C)ccc34)[C@]12C	none (no result: CSC inhib, Jurkat NFkB inh, aSyn UTR inh)
CC(=O)c1ccc(Nc2ncnc3c2oc2ccccc23)cc1	none
CC(C)CCNc1nnnc2c1sc1nc(N3CCOCC3)c3c(c12)CC(C)(C)SC3	Mdm2 MdmX PPI 50.9, aSyn UTR inh inconclusive | Mdm2 MdmX conf inactive
O=[N+]([O-])c1ccc(Cl)c(-c2ccc(/C=N/c3c(-c4ccco4)nc4ccccn34)o2)c1	Mdm2 MdmX PPI 66.1 | Mdm2 MdmX conf inactive
C=CCNc1nc(N)c(C(=C(C#N)C#N)c2ccc(Br)cc2)s1	Mdm2 MdmX PPI 51 | Mdm2 MdmX conf 42 | Full FLuc ctr 88
COc1cccc(C=NNC(=O)c2ccncc2)c1O	none (no result: CSC inhib, Mdm2 MdmX PPI, Jurkat NFkB inh, aSyn UTR inh, 697 NFkB inh)
COc1ccc(CNCCC(c2ccccc2)c2ccc3c(c2)OCO3)cc1 (stereo not drawn)	Mdm2 MdmX PPI 67 | Mdm2 MdmX conf inactive
COc1ccccc1CC(=O)N1CCC(n2nccc2NC(=O)C2CCOC2)CC1 (stereo not drawn)	none
Cc1ccc(C)c(N2CCN(C(=O)c3ccc(Cn4c(=O)[nH]c5ccccc5c4=O)cc3)CC2)c1	Mdm2 MdmX PPI 90.9 | Mdm2 MdmX conf 51.9 | Full FLuc ctr 47.0
COC(=O)c1c(N)sc(C(=O)NCCc2ccccc2)c1C	Mdm2 MdmX PPI 65, aSyn UTR inh 105 | Mdm2 MdmX conf 59 | Full FLuc ctr 73
COc1ccccc1/C=C/C=N/NC(=O)c1cccs1	none
COc1ccc(-c2c([C@H]3[C@H]4C=CC[C@@H](C)[C@@H]4C(=O)N3Cc3ccccc3)ccc3ccccc23)cc1OC	Mdm2 MdmX PPI 71 | Mdm2 MdmX conf inactive
Cc1ccc(OC(F)F)c(NC(=O)Nc2cccc(C(F)(F)F)c2)c1	Mdm2 MdmX PPI 88.0 | Mdm2 MdmX conf 59.2 | Full FLuc ctr inactive
Cc1ccc(OCC(=O)Nc2ccc(O)c(-c3nc4ccccc4o3)c2)cc1	Mdm2 MdmX PPI 91.7 | Mdm2 MdmX conf 46.9 | Full FLuc ctr 108.3
CCOC(=O)c1c(NC(=O)Nc2ccccc2)sc(C)c1C	none
Nc1ccc(N=Nc2ccccc2O)c(N)c1	none
Cc1ccc(C)c(NC(=S)NC(NC(=O)Cc2cccc3ccccc23)C(Cl)(Cl)Cl)c1 (stereo not drawn)	CSC inhib inconclusive, Mdm2 MdmX PPI 99, aSyn UTR inh 112 | Mdm2 MdmX conf 99 | Full FLuc ctr inactive
Cc1ccc2oc(C(Cl)(Cl)Cl)cc(=O)c2c1	Mdm2 MdmX PPI 74.2 | Mdm2 MdmX conf 53.1 | Full FLuc ctr 60.3
O=C(CCN1C(=O)/C(=C/c2cccs2)SC1=S)NC1=NCCS1	none (no result: Mdm2 MdmX PPI, Jurkat NFkB inh, aSyn UTR inh, 697 NFkB inh)
CCOc1ccc(N2C(=O)S/C(=C\c3ccc(O)c(OC)c3)C2=O)cc1	none
O=C(COc1ncnc2ccccc12)NCCCN1CCCC1=O	none
Cc1ccc(-c2cc(C(=O)NCCCN3CCOCC3)c3ccc(Cl)c(C)c3n2)cc1	Mdm2 MdmX PPI 50 | Mdm2 MdmX conf 42 | Full FLuc ctr 75
COc1ccc(-c2sc3cc4c(cc3c2-c2ccc(OCCN3CCCCC3)cc2)OCO4)cc1	Mdm2 MdmX PPI 70 (no result: CSC inhib, Jurkat NFkB inh, aSyn UTR inh) | Mdm2 MdmX conf inactive
N#Cc1ccc(NC(=O)Nc2ccc(Cl)cc2)cc1	Mdm2 MdmX PPI 85 (no result: CSC inhib) | Mdm2 MdmX conf 88 | Full FLuc ctr 45
Cc1[nH]c2ccc(C(=O)N3CCN(c4cccc(Cl)c4)CC3)cc2c1C	Mdm2 MdmX PPI 50.6 | Mdm2 MdmX conf 56.5 | Full FLuc ctr 55.8
CCC(c1nnc(SCC(=O)NCC2CCCO2)n1Cc1ccccc1)N(C)C (stereo not drawn)	none
CCN(CC)CCCn1c2c(c(SCC(=O)Nc3nc(C)cs3)nc1=O)CCC2	none
CCOC(=O)C1(CCOc2ccccc2)CCN(Cc2ccccc2O)CC1	none (no result: Mdm2 MdmX PPI, Jurkat NFkB inh, 697 NFkB inh)
CNC(=O)C1CC(=O)N(CCc2ccc(OC)c(OC)c2)C(=Nc2ccc(F)cc2)S1 (stereo not drawn)	none
O=C(N/N=C/c1cccs1)c1cc(-c2ccc(Cl)s2)[nH]n1	none
Cc1ccc(NC(=O)Cc2ccc(-c3ccccc3)cc2)nc1	Mdm2 MdmX PPI 75 | Mdm2 MdmX conf 45 | Full FLuc ctr 80
CCOc1ccc(NC(=O)COC(=O)CCN2C(=O)C3CC=CCC3C2=O)cc1OCC (stereo not drawn)	none (no result: CSC inhib, aSyn UTR inh)
O=C(CN1C2=NCCN2c2ccccc21)c1ccc(Br)s1	none
Cc1cc(C)c(S(=O)(=O)Oc2ccccc2[N+](=O)[O-])c(C)c1	none (no result: CSC inhib, Mdm2 MdmX PPI, Jurkat NFkB inh, aSyn UTR inh, 697 NFkB inh)
COc1cc2nc(Nc3ccc(C)c(C)c3)nc(N)c2cc1OC	Mdm2 MdmX PPI 87.5 | Mdm2 MdmX conf inactive
O=C(NCC(c1ccco1)N1CCN(c2ccccc2)CC1)c1ccc2c(c1)OCO2 (stereo not drawn)	none
OCCN1CCN(CCCN2c3ccccc3Sc3ccc(C(F)(F)F)cc32)CC1	CSC inhib 86, Mdm2 MdmX PPI 61 | Mdm2 MdmX conf inactive
CNC(=O)C1(C(F)(F)F)C/C(=C\CCO)CCCO1 (stereo not drawn)	none
N#Cc1cccc(NC(=O)Cn2cnc(S(=O)(=O)N3CCCCC3)c2)c1	none
CCCNC(=O)c1ccc2c(=O)c(O)c(-c3ccc(F)cc3)[nH]c2c1	Mdm2 MdmX PPI 68.7, aSyn UTR inh 80.7 | Mdm2 MdmX conf inactive
CN=C1c2c(-c3ccccc3)c3cc(OC)ccc3n2CCN1C	Mdm2 MdmX PPI 50.7 | Mdm2 MdmX conf inactive
CCOC(=O)C1=C(CC)Nc2ccccc2N=C1NC(=O)c1oc2ccccc2c1C	none
Cc1ccc(C(=O)N/C(=C\c2ccc(-c3ccc(Cl)cc3)o2)C(=O)NCCCN(C)C)cc1	Mdm2 MdmX PPI 93, aSyn UTR inh inconclusive | Mdm2 MdmX conf 94 | Full FLuc ctr 52
N/C(=N\OC(=O)c1ccc2ccccc2c1)c1ccccn1	Mdm2 MdmX PPI 69.6, aSyn UTR inh 95.5 | Mdm2 MdmX conf 49.4 | Full FLuc ctr 110.8
CC(=O)NC(c1cc(Cl)c2cccnc2c1O)C1CC1 (stereo not drawn)	CSC inhib 110, Mdm2 MdmX PPI 53 (no result: aSyn UTR inh) | Mdm2 MdmX conf 49 | Full FLuc ctr inactive
CCOC(=O)c1sc(NC(=O)Nc2cccc(Cl)c2)cc1C	Mdm2 MdmX PPI 78 | Mdm2 MdmX conf 71 | Full FLuc ctr inactive
COc1ccc(-c2csc(NC(=O)CCn3cnc4ccccc4c3=O)n2)cc1OC	Mdm2 MdmX PPI 57.7 | Mdm2 MdmX conf inactive
O=C1c2cccc3c(N4CCCCC4)ccc(c23)C(=O)N1c1ccccn1	none
Cc1cc(C)n(S(=O)(=O)/C=C/c2ccccc2)n1	Mdm2 MdmX PPI 73 | Mdm2 MdmX conf 89 | Full FLuc ctr 52
COc1ccc(/C=C2/SC(=O)N(CCC(=O)Nc3ccc(C)cc3)C2=O)cc1OC	none (no result: Gli-Sufu antag)
